# Measured values taken from PubChem BioAssay (NCI).
# This is part of a sample that, as a whole, favours compounds with a hit. Of some 83,000 tested, about 20% had one in any assay.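 Note: values are percent growth. 100 is the growth of untreated cells, values between 100 and 0 indicate rising inhibition; between -100 and 0 indicates cell death.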 A number with no mark means an inactive call. Calls of active or inactive are those of the source.
# Test system: IGROV1 ovarian
# Test: NCI-60 one-dose screen, 48 h (100 = growth as untreated, 0 = no growth, -100 = all killed)
# Conditions: 10 µM unless noted
# Description: Growth inhibition of the IGROV1 human tumor cell line is measured as a screen for anti-cancer activity. Cells are grown in 96 well plates and exposed to the test compound for 48 hours. Compounds are tested at a single concentration, which is 10^-5 M for most compounds. The reported endpoint is percent growth (GI% or GIPRCNT), where numbers from 0 - 100% represent growth inhibition, and numbers from -100% - 0 represent cell death. For example, a value of 40 represents 60% growth inhibition. A value of 0 means no net growth occurred over the course of the experiment. A value of -40 indicates 40% of cells at the beginning of the experiment died by the end of the experiment. A value of -100 means all cells are dead at the end of the experiment.
# NCI-60 Human Tumor Cell Lines Screen was performed using the standard one-dose NCI protocol, which is described in more detail at https://dtp.cancer.gov/discovery_development/nci-60/default.htm.
# Compounds with GIPRCNT values below 10 were considered active. Activity score was based on GIPRCNT using the following formula: […]
# Score is 0 for GIPRCNT values of 100 or above, 50 for GIPRCNT values of 0, and 100 for GIPRCNT values of -100.
row,Compound,growth
1,COc1ccc2[nH]c(O)c(C(=Nc3ccc(N(C)C(=O)CN4CCN(C)CC4)cc3)c3ccccc3)c2c1,22.5%
2,O=C(Nc1cccc(Cl)c1)c1cc(N=Nc2ccc([N+](=O)[O-])cc2Cl)ccc1O,22.9%
3,CC(=O)n1c(-c2ccc(Cl)cc2)nc2c(c1=O)C(c1ccc(Cl)cc1)c1sc3c(Cl)cccc3c1O2 (stereo not given),13.2%
4,Cc1ccc(C(=O)C2=C(O)C(=O)N(Cc3cccnc3)C2c2ccccc2F)o1 (stereo not given),68.2%
5,Cc1c(C(=O)NC(Cc2ccccc2)C(O)C(=O)NCc2ccc(F)cc2)[nH]c2ccccc2c1=O (stereo not given),103%
6,CCN1C(=O)N(CC)C2Nn3c(s/c(=C\c4ccc(Cl)cc4Cl)c3=O)=NC21 (stereo not given),40.6%
7,COC(=O)[C@]12CC[C@@H](C)[C@H](C)[C@@H]1C1=CC[C@@H]3[C@@]4(C)C(C=O)=C[C@@](C)(COS(C)(=O)=O)C4[C@H](O)C[C@@]3(C)[C@]1(C)CC2 (stereo not given in full),-13.4% (active)
8,Cc1ccc(/C=C/c2c(C(=O)/C=C/c3ccc(Cl)cc3)c(C)nc3ccccc23)cc1,1.39% (active)
9,Cc1cc(NCc2cc(Nc3ccnc4cc(Cl)ccc34)ccc2F)nc(N2CCCC2)n1,-2.2% (active)
10,COC(=O)[C@]12CC[C@@H](C)[C@H](C)[C@@H]1C1=CC[C@@H]3[C@@]4(C)C(C=O)=C[C@@](C)(COC(C)=O)[C@@H]4[C@H](O)C[C@@]3(C)[C@]1(C)CC2,2.81% (active)
11,Fc1ccc(CNc2c3ccccc3nc3ccccc23)cc1F,22.8%
12,CCn1c(C)nc2cc(C(N)=O)ccc21,109%
13,Cc1cc(NCc2cc(Nc3ccnc4cc(Cl)ccc34)ccc2F)nc(N2CCOCC2)n1,49.7%
14,Cc1cccc(-c2nc(N(C)c3ccc4ncsc4c3)c3ccccc3n2)n1,68.9%
15,COc1cc(-c2nc(N3CCN(C)CC3)c3ccccc3n2)cc(OC)c1OC,62.5%
16,COc1ccc(C2=Nc3c(N)ncnc3NC(c3ccc4c(c3)OCO4)C2)cc1 (stereo not given),37%
17,CC(CCc1ccc(Cl)c(Cl)c1)NCc1ccc(C(C)(C)C)cc1 (stereo not given),90.3%
18,C=C(C)[C@@H]1CC=C2c3sc(-c4ccc(C)cc4)nc3C[C@@H](C)[C@]2(C)C1,109%
19,C=C1C(=O)O[C@H]2[C@H]1CC/C(CNC(=O)/C=C/c1ccc(Cl)cc1Cl)=C\CC[C@@]1(C)O[C@@H]21,-32.7% (active)
20,Cc1c(C(=O)N[C@@H](Cc2ccccc2)C(=O)C(=O)NCCc2ccccc2)[nH]c2ccccc2c1=O,95.3%

row,Compound,growth
1,S=C(c1ccc2c(c1)OCO2)N1CCN(c2ccccc2Cl)CC1,101%
2,COc1ccc(-c2nc(SCC(=O)Nc3nc(-c4ccccc4)cs3)[nH]c(=O)c2C#N)cc1,88.3%
3,O=C(/C=C/c1c(Cl)nc2sccn12)c1ccc(F)c(F)c1,87.5%
4,COc1ccccc1N1C(=O)/C(=C/C2=Cc3ccccc3OC2)SC1=S,97.2%
5,NS(=O)(=O)c1cnccc1Sc1ccncc1S(N)(=O)=O,6.71% (active)
6,CNC(=O)c1cc(Oc2ccc3nc(Nc4ccc(Cl)c(C(F)(F)F)c4)ccc3c2)ccn1,83.8%
7,COc1nc2c(c(=O)n1C)CN(c1ccccc1)C(=O)CN2C,37.6% [100 µM]
8,N#Cc1c(-c2cccc(Cl)c2)cc(-c2cccc(F)c2)[nH]c1=O,94.4%
9,Clc1ccc(-c2c3ccc(=[N+]4CCCCC4)cc-3oc3cc(N4CCCCC4)ccc23)cc1,-77% (active)
10,COc1ccc(Cl)cc1NC(=O)C(Br)C(Br)C(=O)O (stereo not given),-14.4% (active)
11,CC1CC2Oc3ccc(Cl)cc3C(=O)N2O1 (stereo not given),125%
12,CC(C)C(=O)Nc1n[nH]c2cc(-c3cccc(NS(=O)(=O)C4CC4)c3)ccc12,64.6%
13,O=C(O)CN1C(=O)CCC1=O,118%
14,CN(C)c1ccc(-c2cc(-c3ccc(Nc4nc(Nc5ccc(Cl)cc5)nc(Nc5ccc(Cl)cc5)n4)cc3)no2)cc1,22.4%
15,N#Cc1nc(C#N)c(Sc2ccccc2)c(Sc2ccccc2)c1Sc1ccccc1,-67.9% (active)
16,c1coc(-c2c3ccc(=[N+]4CCCCC4)cc-3oc3cc(N4CCCCC4)ccc23)c1,-67.5% (active)
17,C[C@]12CC[C@@H]3c4cc(OC(F)F)c(O)cc4CC[C@H]3[C@@H]1CC[C@@H]2OS(N)(=O)=O,37.1%
18,CCN(CC)CCCNc1ccc(Nc2ccc(OC)cc2)cc1,37.6%
19,CC(C)(C)n1cc(-c2ccnc(NCCCNS(=O)(=O)c3ccccc3)c2)c(-c2ccccc2)n1,78.3%
20,Cc1ccc(NS(=O)(=O)c2ccc3c(c2)C(=O)CC(c2ccc(C(=O)C(C)C)cc2)N3)cc1C (stereo not given),66.8%
